Screening results from PubChem.
A selection: hits, their analogues and other compounds. The true share with any hit is near 4.7%.
TRHR PAM: TRH receptor (human) allosteric enhancement; P34981; TRHR cells, fluo-8 calcium fluorescence, EC20 TRH enhancement; enhancement, % at 2 µM; 360,000 compounds, 0.66% hits; in the data active = enhancement above about 30%; note: 0% is about no effect
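TRHR-expressing cells loaded with fluo-8 calcium dye were read kinetically (ex 480/em 530) during compound addition, then stimulated with an EC20 of TRH (10 nM final). Enhancement of the Gq-mediated intracellular calcium response was scored.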
D1 agonist: human D1 receptor agonism. HEK293 T-REx D1 cells, calcium flux, agonist mode. activation, % at 2 µM. 360,000 compounds, 1% hits. AID 504660; note: 0% is about no effect
Target sequence (P21728 whole entry, looked up): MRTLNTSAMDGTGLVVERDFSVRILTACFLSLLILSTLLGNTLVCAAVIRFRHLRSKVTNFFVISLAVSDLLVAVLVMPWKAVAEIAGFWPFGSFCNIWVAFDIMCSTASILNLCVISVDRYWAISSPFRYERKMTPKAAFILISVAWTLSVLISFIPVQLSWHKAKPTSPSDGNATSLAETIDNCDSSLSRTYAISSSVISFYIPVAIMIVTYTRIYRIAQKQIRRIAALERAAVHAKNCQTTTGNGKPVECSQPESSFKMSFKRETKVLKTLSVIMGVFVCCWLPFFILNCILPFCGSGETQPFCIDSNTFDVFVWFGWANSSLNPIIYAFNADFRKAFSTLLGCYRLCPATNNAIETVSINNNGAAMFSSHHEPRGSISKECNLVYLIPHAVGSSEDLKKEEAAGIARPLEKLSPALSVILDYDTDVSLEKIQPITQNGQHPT
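Inducible HEK293 T-REx D1 cells, force-coupled to calcium signalling, were plated at 4000 cells/well with tetracycline and held overnight at 30 C. After no-wash calcium dye loading, compound-evoked calcium rise over 180 s flagged agonists.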
D1 antagonist: antagonists of human D1 dopamine receptor | HEK293 TREx D1 cells, calcium flux, dopamine EC80; stronger effect = lower value | activity change, negative = inhibition, % at 10 µM | 360,000 compounds, 3.2% hits | P21728; in the data active = activity change below about -30%; note: % is set by controls: 0 for no effect and ±100 for the full control effect
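Antagonism measured as reduced calcium response to an EC80 dopamine addition following 180 s compound pre-read; cells were inducible HEK293 Trex D1 plated overnight at 30 C, read kinetically at 1 cycle/sec.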
TRHR agonist: activates the human TRH receptor; AID 493084; 360,000 compounds, 0.18% hits; activation, % at 2 µM; TRHR cells, calcium flux fluo-8, FDSS agonist mode; P34981; note: 0% is about no effect
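Steps: seed TRHR cells overnight; add fluo-8 no-wash Ca dye, RT 30 min–1.5 h; record 10 s baseline; pin-transfer compounds; monitor fluorescence 1 cycle/s for the agonist window. Calcium increases flag candidate agonists.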
D1 potentiator: potentiators of human D1 dopamine receptor | P21728 | AID 504651 | potentiation, % at 10 µM | 360,000 compounds, 0.036% hits | HEK293 TREx D1 cells, calcium flux, dopamine EC20 potentiation; in the data active = potentiation above about 30%; note: 0% is about no effect
The depositor's hits bear a star; . = no result given. Cut-off read from the data, not from the text of the source, unless noted: active = activation above about 30%; inactive = the rest.

SMILES	TRHR PAM	D1 agonist	D1 antagonist	TRHR agonist	D1 potentiator
OCCOc1ccc(CN2CCCC(N3CCN(c4ccc(F)cc4)CC3)C2)cc1 (configuration not stated)	-2.1	0.3	-42.9*	-0.2	-4.8
N#Cc1ccc(CSc2ccc(S(=O)(=O)N3CCCC3)cn2)cc1	-8.7	13.7	-27.4	-0.2	.
COc1cccc(/C=N/NC(=O)CNC(=O)c2ccc(S(=O)(=O)N3CCCC3)cc2)c1OC	18.6	0.1	-15.7	0.2	-7.6
CCOC(=O)/C=C1\NC(C)(C)Cc2cc(OC)c(O)cc21	1.5	2.9	-8.8	-1.3	-2.3
COc1cc(C2CC(=O)c3c([nH]c(C(=O)OCc4ccc(C)cc4)c3C)C2)cc(OC)c1OC (configuration not stated)	4.2	4.2	-11.2	2.1	0.7
CN(C)CCC=C1c2ccccc2CCc2ccccc21	1.3	11.4	-66.7*	0.3	-5.0
CC1(c2ccccc2)NC(=O)N(CC(=O)Nc2ccccc2N2CCCC2)C1=O (configuration not stated)	8.5	38.5*	3.4	3.2	-5.2
COc1ccc(-c2noc(-c3ccc(N4CCCCC4C)c([N+](=O)[O-])c3)n2)cc1OC (configuration not stated)	-4.8	4.6	5.6	0.2	-1.4
Cc1cc(C)cc(NC(=O)CN(c2ccc(F)cc2)S(C)(=O)=O)c1	9.7	4.7	-9.5	-0.9	4.4
O=C(NCCS(=O)(=O)N1CCCCCC1)c1ccc(F)cc1	30.5*	0.7	-14.5	0.3	-12.3
CC(=O)c1ccc(NC(=O)c2ccc(-c3nc(COc4ccc(C)cc4)c(C)o3)cc2)cc1	-5.1	0.8	1.9	0.2	-1.2
Cc1onc(-c2c(F)cccc2Cl)c1C(=O)NCc1ccc(F)cc1	22.4	26.6	11.8	-1.0	2.6
COc1ccc(-c2nc3cc(C)ccn3c2NC(=O)c2cccc(F)c2)cc1	-9.2	-0.6	18.8	-0.6	-0.9
CSc1nnc(N2C(=O)C(O)=C(C(=O)c3ccco3)C2c2ccccc2F)s1 (configuration not stated)	2.9	98.4*	-1.3	23.2	1.9
O=C(COC(=O)CC1Sc2ccccc2NC1=O)NCc1ccccc1 (configuration not stated)	7.3	36.8*	2.0	0.1	-3.8
Cc1ccc(NC(=O)Cn2cc(S(=O)(=O)NC(C)C)c(S(=O)(=O)NC(C)C)c2)cc1Cl	14.0	6.4	1.2	1.0	-2.1
O=C(NCCCN1CCN(c2ccccc2F)CC1)c1ccc2nc(Cc3ccccc3)oc2c1	0.0	25.6	-48.6*	0.6	-3.9
COCCOc1ccc(C(F)(F)F)cc1NC(=O)c1ccc(C)cc1	6.2	3.0	-11.7	-0.5	-5.1
CCN1C(=O)c2cccc3c(S(=O)(=O)NCc4ccccc4)ccc1c23	-3.7	-0.4	-21.6	-1.0	3.2
CC1CCCCN1C(=O)Cn1c(=O)n(CCC(=O)NCc2ccco2)c(=O)c2sccc21 (configuration not stated)	35.1*	0.2	-0.2	0.3	-0.8
Cc1cc(C)n2cc(CSCC(=O)O)nc2n1	1.2	0.4	-35.1*	1.5	-6.2
O=S(=O)(c1ccc2ccccc2c1)N1CCC(c2nc(-c3ccncc3)no2)CC1	-4.5	2.4	-34.7*	0.6	-0.5
COc1ccc(C(=O)C(C)[n+]2ccc(C)c3ccccc32)cc1[N+](=O)[O-] (configuration not stated)	-2.1	51.8*	-24.6	8.3	-7.2
CNCC[C@@H](Oc1ccc(C(F)(F)F)cc1)c1ccccc1	3.0	45.6*	.	5.9	.
O=C(CSc1nccc(=O)[nH]1)Nc1ccc(F)c(Cl)c1	-3.7	-0.2	-0.2	0.9	-1.6
SMILES	TRHR PAM	D1 agonist	D1 antagonist	TRHR agonist	D1 potentiator
CSc1ccc(CN(C)C(=O)c2cccc(S(=O)(=O)NCc3ccccc3)c2)cc1	-6.1	16.3	-32.9*	0.4	-11.0
Cc1ccc(S(=O)(=O)N2CCN(CC(=O)Nc3ccnn3C3CCCC3)CC2)cc1	-6.8	1.8	-37.4*	-0.7	-10.6
COc1ccccc1CN1CCC(CNC(=O)c2cnn(-c3ccc(C)c(C)c3)c2C2CCN(C(=O)OC(C)(C)C)CC2)CC1	-7.0	9.4	26.5	0.7	2.4
Cc1c(NS(=O)(=O)c2cccc([N+](=O)[O-])c2)c(=O)n(-c2ccccc2)n1C	3.4	-0.1	1.9	0.2	-2.9
O=C(COn1nnc2ccc(Cl)cc21)NCc1ccccc1	-0.3	0.6	-34.5*	-0.2	-8.7
COc1ccc2cc(CNc3ccc(C)cc3)c(=O)n(CC(=O)Nc3ccc(C)cc3Cl)c2c1	7.0	1.5	12.5	-0.6	-2.2
CC(C)c1ccc(NC(=O)CSc2ncc3c(n2)-c2ccccc2N(C)S3(=O)=O)cc1	-0.3	4.7	13.0	0.1	2.2
COc1ccccc1CNC(=O)C(C)n1c(=O)cc(-c2ccccc2)c2c(C)nn(C)c21 (configuration not stated)	-25.5	2.4	-1.1	0.0	-2.2
O=C(c1ccc(Cl)cc1Cl)N1CCN(c2ccc(N3CCOCC3)nn2)CC1	2.5	30.0	12.2	-0.7	-3.3
COc1ccc(C2CC(c3ccccc3)=NN2C(=O)CCC(=O)O)cc1 (configuration not stated)	32.8*	2.1	0.8	1.2	-3.5
COc1ccc(C2NC(=O)c3c(sc4c3CCN(C)C4)N2)cc1O (configuration not stated)	-4.5	1.3	1.9	0.2	0.5
O=C(CNC(=O)c1ccc(Cl)cc1Cl)NCCCn1ccnc1	31.4*	4.1	-0.2	-0.7	-0.1
C/C(=N\N1CCCCC1)c1ccccc1O	2.6	3.0	-12.2	1.7	-5.9
COc1ccc(OC)c(-c2cc(C(=O)Nc3c(C)nn(Cc4ccc(Cl)cc4)c3C)no2)c1	5.3	3.6	6.8	-0.7	3.5
CC(=O)c1cc2ccc(O)cc2oc1=O	5.7	37.8*	5.1	4.8	0.5
CC(Sc1nnc(NCc2ccccc2)s1)C(=O)Nc1ccc2c(c1)C(=O)c1ccccc1C2=O (configuration not stated)	0.1	3.7	-33.1*	0.2	-5.7
COc1ccc(N2CC(C(=O)Nc3ccc([N+](=O)[O-])cc3Br)CC2=O)cc1 (configuration not stated)	-0.3	-1.2	-5.1	-0.1	-6.2
COc1cccc(CN(C)C(=O)c2ccc(COc3ccc(Cl)cc3)cc2)c1OC	7.1	54.4*	-19.0	-0.8	.
Cc1cc(C)n(-c2nc3cc(Cl)ccc3nc2N2CCN(c3ccccc3F)CC2)n1	-7.6	0.4	-6.2	0.1	4.2
N=c1c2c(-c3ccccc3)c(-c3ccccc3)n(Cc3ccco3)c2ncn1CCCO	5.4	45.3*	0.0	-0.6	1.5
O=[N+]([O-])c1ccc(N/N=C/c2cccc(O)c2O)c(S(=O)(=O)N2CCOCC2)c1	-2.0	57.9*	-76.5*	0.1	-13.1
CC(=O)c1c(C)[nH]c(C(=O)Nc2nc(-c3ccc(Cl)cc3)cs2)c1C	8.4	21.3	-31.6*	-0.5	-14.8
Cc1ccc(-n2ncc3c(N4CCC(C)CC4)ncnc32)cc1C	-4.3	-0.7	6.1	-0.2	0.1
O=C(N/N=C/c1ccc([N+](=O)[O-])cc1)c1cc2ccccc2o1	-2.3	0.6	-16.4	-0.1	-5.3
CCOc1ccccc1NC(=O)c1cc2ccc3cccnc3c2[nH]1	32.1*	4.0	-1.2	-1.1	-1.4
O=S(=O)(Cc1ccccc1)N1CCN(C/C=C/c2ccccc2)CC1	1.3	47.4*	-32.9*	-1.6	-12.3
